Entries with a potency or affinity are not part of this list.
Assays:
Klebsiella pneumoniae = settings: Concentration 20 uM; ASSAY_TEST Inhibition of Bacterial Growth; detection method Absorption (OD600); MEDIA CAMHB; plate type 384well; NBS; CORNING #3640; time 18 hr
Candida albicans = settings: 20 µM
Cryptococcus neoformans = settings: Concentration 20 uM; ASSAY_TEST Inhibition of Fungal Growth; detection method Resazurin; Absorption (OD600-OD570); plate type 384well; NBS; CORNING #3640

## Nc1c2c(nc3sc4c(c13)CCCC4)CCCC2
Klebsiella pneumoniae
  Inhibition: 3.88%
Candida albicans
  Inhibition: 0.42%
Cryptococcus neoformans
  Inhibition: -9.94%

## CC(=O)Oc1ccccc1C(=O)Nc1ncc([N+](=O)[O-])s1 [NITAZOXANIDE]
Klebsiella pneumoniae
  Inhibition: 13.55%
Candida albicans
  Inhibition: 26.7%
Cryptococcus neoformans
  Inhibition: 17.15%

## CO[C@@H]1CN(c2ccc(C#CC3(O)CN4CCC3CC4)c(Cc3ccccc3)n2)C[C@H]1O (stereo not given in full)
Klebsiella pneumoniae
  Inhibition: 0.81%
Candida albicans
  Inhibition: 1.57%
Cryptococcus neoformans
  Inhibition: 0.17%

## Cc1cc(C2=NOC(c3cc(Cl)c(F)c(Cl)c3)(C(F)(F)F)C2)ccc1C(=O)NCc1ccc2c(c1)C(C)(C)OB2O (stereo not given)
Klebsiella pneumoniae
  Inhibition: 14.68%
Candida albicans
  Inhibition: 4.25%
Cryptococcus neoformans
  Inhibition: -8.68%

## CC1(C)OB(O)c2ccc(C3=NOC(c4cc(Cl)c(F)c(Cl)c4)(C(F)(F)F)C3)cc21 (stereo not given)
Klebsiella pneumoniae
  Inhibition: 23.09%
Candida albicans
  Inhibition: 3.03%
Cryptococcus neoformans
  Inhibition: -7.16%

## CNCCC(Oc1ccc(C(F)(F)F)cc1)c1ccccc1 (stereo not given) [FLUOXETINE]
Klebsiella pneumoniae
  Inhibition: 7.93%
Candida albicans
  Inhibition: 1.88%
Cryptococcus neoformans
  Inhibition: 2.51%

## CO[C@@H](C(=O)N1Cc2[nH]nc(NC(=O)c3ccc(N4CCN(C)CC4)cc3)c2C1)c1ccccc1 [DANUSERTIB]
Klebsiella pneumoniae
  Inhibition: 10.18%
Candida albicans
  Inhibition: 3.17%
Cryptococcus neoformans
  Inhibition: -4%

## Cc1nn(Cc2ccccc2)c(Cl)c1C(=O)NC1CCCCCC1
Klebsiella pneumoniae
  Inhibition: 0.72%
Candida albicans
  Inhibition: 5.99%
Cryptococcus neoformans
  Inhibition: -4.17%

## Cc1nn(C)c(C)c1NS(=O)(=O)c1c(Cl)cc(-c2ccnc(N3CCNCC3)c2)cc1Cl
Klebsiella pneumoniae
  Inhibition: 16.22%
Candida albicans
  Inhibition: 6.45%
Cryptococcus neoformans
  Inhibition: -5.82%

## Cc1cccc(C(=O)Nc2ccnc(N(C)C3CCN(CC(C)C)CC3)c2)c1
Klebsiella pneumoniae
  Inhibition: 8.58%
Candida albicans
  Inhibition: 4.57%
Cryptococcus neoformans
  Inhibition: -6.76%
